Compound activity as filed in PubChem BioAssay.
Rtt109 Vps75 = inhibitors of C. albicans Rtt109/Vps75 HAT, primary screen, biochemical, ThioGlo CoA-SH fluorescence, plate reader; Histone acetyltransferase RTT109 (Candida albicans (strain SC5314 / ATCC MYA-2876)), …; 330,000 tested, 0.16% active; AID 540336, 2011; inhibition, % at 34.9 µM; purified Rtt109/Vps75, 4 h;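 active means inhibition of at least 50% in every replicate; inconclusive means best replicate reaches 50% inhibition but some replicates fall short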
Target sequence (Q5AAJ8 whole entry, looked up): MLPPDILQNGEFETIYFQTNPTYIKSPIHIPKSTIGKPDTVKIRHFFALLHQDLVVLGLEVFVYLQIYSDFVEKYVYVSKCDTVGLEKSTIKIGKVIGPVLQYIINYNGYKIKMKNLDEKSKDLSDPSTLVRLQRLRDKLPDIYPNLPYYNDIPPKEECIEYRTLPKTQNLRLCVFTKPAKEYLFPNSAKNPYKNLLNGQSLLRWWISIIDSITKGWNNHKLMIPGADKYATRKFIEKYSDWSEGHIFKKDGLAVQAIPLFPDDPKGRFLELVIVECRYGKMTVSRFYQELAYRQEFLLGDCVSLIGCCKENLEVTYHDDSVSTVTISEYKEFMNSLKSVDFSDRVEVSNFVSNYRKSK
SMARCA2 activ = SMARCA2 (BRM) function activators, primary screen, cell-based, luminescence, high throughput | AID 652017, 2013 | MG213 cells, MMTV-luciferase reporter, dexamethasone, overnight | activation, % at 9.1 µM | 370,000 tested, 1% active; in the data active means activation above about 7.8%
Dyrk1A ADPGlo = rat Dyrk1A kinase inhibitors, primary screen, biochemical, single point, plate reader; Dual specificity tyrosine-phosphorylation-regulated kinase 1A (Rattus norvegicus), Q63470; inhibition, % at 12.5 µM; AID 504441, 2011; 310,000 tested, 0.43% active; ADP-Glo luminescence, NFATc1 peptide; in the data active means inhibition above about 50%
dFosB act = activators of delta FosB homodimer, primary screen, biochemical, fluorescence polarization, TAMRA-CDK5 oligo, single point. Protein FosB (Mus musculus), P13346. purified delta FosB; percent of positive-control signal above neutral wells. activation, % at 25 µM. 340,000 tested, 0.99% active;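 active means mean activation above about 17%, with every replicate also reaching it, limit read from the data, passing the limit was not always enough; inconclusive means only one of the two conditions met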
Target sequence (P13346 whole entry, looked up): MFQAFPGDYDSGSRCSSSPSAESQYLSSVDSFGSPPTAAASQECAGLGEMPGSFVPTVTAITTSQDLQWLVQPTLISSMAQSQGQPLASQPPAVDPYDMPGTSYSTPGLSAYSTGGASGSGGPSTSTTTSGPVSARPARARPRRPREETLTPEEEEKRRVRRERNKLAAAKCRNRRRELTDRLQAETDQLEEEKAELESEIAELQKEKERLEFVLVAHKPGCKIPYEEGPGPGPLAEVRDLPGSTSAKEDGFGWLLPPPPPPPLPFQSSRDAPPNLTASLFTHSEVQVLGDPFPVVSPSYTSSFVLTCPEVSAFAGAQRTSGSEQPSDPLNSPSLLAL
esBAF inh = Bmi1 luciferase reporter increase in mESCs, primary screen, esBAF inhibitor project, mouse ES cells, Bmi1 luciferase knock-in, single point. 24 h; 100% = twice the neutral-well signal. reporter increase, % at 12.5 µM. 350,000 tested, 2% active. AID 602393, 2012; in the data active means activation above about 40%; inconclusive means no clear call, values can overlap the other calls;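 further: a rise in the Bmi1 reporter signal indicates esBAF inhibition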
CDK5 inh = inhibitors of human CDK5/p35 kinase, primary screen, biochemical, single concentration | Cyclin-dependent kinase 5 (Homo sapiens) + Cyclin-dependent kinase 5 activator 1 (Homo … | inhibition, % at 10 µM | Recombinant CDK5/p35, ADP-Glo luminescence, 60 min | 330,000 tested, 0.01% active;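 active means highest replicate inhibition of at least 50% and at least 75% of replicates reaching 50%; inconclusive means only one of the two criteria met; inactive means both criteria failed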
SMARCA2 conf = SMARCA2 (BRM) function activators, confirmation, cell-based, luminescence, triplicate. shares compounds with SMARCA2 activ. MG213 cells, MMTV-luciferase with dexamethasone, overnight; MG213 cells expressing E1A, Rb sequestered; DMSO wells 0%, reference activator 100%. activation, % at 9.1 µM. 3,500 tested, 30% active. AID 652260, 2013;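 active means activation above its plate's cutoff, the mean activation of tested wells plus 3 SD, cut at about 7.9% in these data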
GAL4-VP16 Luc = GAL4-VP16 luciferase reporter activation, counter-screen for SMARCA2 (BRM) activator project, cell-based, pG5luc, luminescence, high throughput; activation, % at 9.1 µM; 3,500 tested, 41% active; shares compounds with SMARCA2 activ; HEK293 GAL4-VP16 pG5luc reporter; scaled: DMSO wells 0%, SAHA wells 100%; AID 686939, 2013;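 active means activation above the solvent-only control well mean plus 3 SD, averaged across control plates, cut at about 5.2% in these data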
Numbers stand for hits; i = inactive; ? = inconclusive; nt = no result given. Hits are enriched below; roughly 3.2% of the tested compounds scored in any of these assays.

SMILES	Rtt109 Vps75	SMARCA2 activ	Dyrk1A ADPGlo	dFosB act	esBAF inh	CDK5 inh	SMARCA2 conf	GAL4-VP16 Luc
CCOc1cccc2sc(N(CCN(C)C)C(=O)/C=C/c3cccs3)nc12	i	nt	i	i	i	i	nt	nt
COc1ccc(CN=C2NC(=O)CC(C(=O)Nc3ccc(F)cc3)S2)cc1 (configuration not stated)	i	8.3	i	i	nt	i	i	i
O=C1Nc2ccccc2C1(c1ccccc1)c1ccccc1	i	11	i	i	i	i	i	i
CC(C)NC(=O)N(C)C[C@H]1Oc2ccc(NS(=O)(=O)c3ccc(F)cc3)cc2C(=O)N([C@H](C)CO)C[C@H]1C	nt	nt	nt	nt	i	nt	nt	nt
COc1ccc(CN(C)C[C@@H]2OCCCC[C@H](C)Oc3ccc(NS(=O)(=O)c4ccc(C)cc4)cc3C(=O)N([C@@H](C)CO)C[C@@H]2C)cc1	nt	nt	nt	nt	i	nt	nt	nt
C[C@H](CO)N1C[C@H](C)[C@H](CN(C)C(=O)C2CC2)Oc2cc(C#C[C@@H](C)O)ccc2S1(=O)=O	nt	nt	nt	nt	i	nt	nt	nt
O=C(Nc1ccccc1)c1ccc(NCC2CCCO2)c([N+](=O)[O-])c1 (configuration not stated)	i	8.8	i	i	nt	i	i	i
O=C(Nc1nc2ccccc2n1CCN1CCCC1)c1ccc(Cl)cc1	i	9.1	i	i	48	i	18	13
COc1cc(/C=N/Nc2ccc(C(=O)O)cc2)ccc1O	i	i	i	i	nt	i	nt	nt
C[C@@H]1CN([C@@H](C)CO)S(=O)(=O)c2ccc(-c3ccncc3)cc2O[C@H]1CN(C)Cc1cccnc1	nt	nt	nt	nt	i	nt	nt	nt
CCOC(=O)N1CCN(c2c(N3CCC(N4CCCCC4)CC3)c(=O)c2=O)CC1	i	8.0	i	i	i	i	i	i
O=C(Cn1cc(C(F)(F)F)ccc1=O)N1CCc2ccccc2C1	i	8.0	i	i	i	i	i	i
C=C(C)CSc1nnc(-c2ccc(OC)cc2)n1N	i	9.5	i	i	i	i	i	i
COc1ccc(NC(=O)c2cc3ccccc3cc2OC)cc1OC	i	i	i	i	nt	i	nt	nt
Cc1cc2oc3cc(NCCC4CCCN4C)ccc3c(=O)c2cc1C (configuration not stated)	i	8.8	i	?	i	i	21	8.7
CCC(=O)N1CCC1(C)C(=O)Nc1cc(-c2ccccc2)nn1C (configuration not stated)	nt	10	nt	nt	65	nt	i	7.4
Cc1noc(C)c1NC(=O)Nc1ccc2c(c1)C(=O)N([C@H](C)CO)C[C@@H](C)[C@@H](CN(C)CC1CCCCC1)OCCCC[C@H](C)O2	nt	nt	nt	nt	i	nt	nt	nt
CC(=O)Nc1cccc(-c2cccc3nccn23)c1	nt	11	nt	nt	i	nt	8.9	7.7
CC(=O)Nc1ccc(-c2c(C)cc3oc(=O)cc(-c4ccccc4)c3c2C)cc1	i	9.2	i	i	i	i	i	i
CN1C(=O)c2cc(NC(=O)c3ccc(F)c(F)c3)ccc2OC[C@H]2O[C@H](CC(=O)N3CCOCC3)CC[C@H]21	nt	nt	nt	nt	i	nt	nt	nt
O=C(C[C@@H]1CC[C@@H](NC(=O)Nc2cc(F)ccc2F)[C@@H](CO)O1)Nc1ccccc1	nt	nt	nt	nt	i	nt	nt	nt
NNc1nc2c(-c3ccc(Cl)cc3)nnn2c2ccccc12	nt	8.4	i	i	nt	i	i	11
O=S(=O)(c1cccc(-c2n[nH]c(=S)n2C2CCCC2)c1)N1CCOCC1	i	8.8	nt	i	nt	i	i	i
S=c1[nH]nc(-c2ccc(Cl)cc2Cl)n1-c1ccccc1	i	16	i	i	?	i	i	6.4
O=C(Nc1cccc(-c2nc3cccnc3s2)c1)C1c2ccccc2Oc2ccccc21	i	i	i	?	i	i	nt	nt
SMILES	Rtt109 Vps75	SMARCA2 activ	Dyrk1A ADPGlo	dFosB act	esBAF inh	CDK5 inh	SMARCA2 conf	GAL4-VP16 Luc
COc1ccc(OC)c2sc(N(CCN(C)C)C(=O)/C=C/c3cccs3)nc12	i	15	i	40	i	i	17	i
C[C@@H]1CCCCO[C@@H](CN(C)Cc2ccncc2)[C@@H](C)CN([C@@H](C)CO)C(=O)c2cc(NC(=O)c3ccccc3)ccc2O1	nt	nt	nt	nt	i	nt	nt	nt
CC(c1ccccc1)N1CCn2c(nc3cc(NC(=O)c4cccs4)ccc32)C1 (configuration not stated)	i	9.9	i	i	i	i	i	i
Cc1cc(C(=O)COC(=O)c2ccc([N+](=O)[O-])o2)c(C)n1CC1CCCO1 (configuration not stated)	i	8.5	nt	i	i	i	i	i
COc1ccc(OC)c(S(=O)(=O)Nc2ccc(-c3ccc4nnc(C)n4n3)cc2)c1	nt	i	i	i	nt	i	nt	nt
Cc1ccc(NC(=O)Nc2ccc3c(c2)OCO3)c(OC(F)F)c1	i	8.5	i	i	49	i	9.0	9.4
O=C(N=Nc1c(O)[nH]c2ccccc12)c1cccc(S(=O)(=O)N2CCCCC2)c1	i	i	i	i	nt	i	nt	nt
C[C@@H]1CN([C@H](C)CO)C(=O)Cc2cc(NC(=O)Nc3ccc(F)cc3)ccc2O[C@@H]1CN(C)Cc1ccc(Cl)c(Cl)c1	nt	nt	nt	nt	i	nt	nt	nt
CCCn1c(CCC(=O)O)ccc1-c1ccccc1	i	i	i	i	nt	i	nt	nt
C[C@H]1CN([C@@H](C)CO)C(=O)c2cc(NC(=O)C3CC3)ccc2O[C@H]1CN(C)Cc1ccc(C(=O)O)cc1	nt	nt	nt	nt	i	nt	nt	nt
CC(C)c1cccc(-c2csc(C(O)c3ccco3)n2)c1 (configuration not stated)	nt	9.2	nt	nt	54	nt	i	i
COc1ccc(/C=C/C(=O)NC(=S)Nc2ccc(S(=O)(=O)Nc3nccnc3OC)cc2)cc1	i	13	i	i	nt	i	i	i
Cc1ccc(NC(=O)Nc2nnc(CSCCOc3ccc(Cl)cc3)s2)cc1	i	i	i	i	nt	i	nt	nt
CCOC(=O)c1c(C)[nH]c(O)c1C=Nc1ccccc1	i	i	i	i	i	i	nt	nt
O=C(c1cc(-c2ccccc2O)on1)N1CCc2ccccc2C1	i	8.6	i	i	i	i	i	i
O=C(c1[nH]ncc1-c1cccc(Br)c1)C1CO1 (configuration not stated)	i	11	i	i	nt	i	12	i
CCOC(=O)COc1ccccc1C1Nc2ccccc2C(=O)N1c1cccc(Cl)c1 (configuration not stated)	i	8.2	i	i	nt	i	i	6.0
O=C(c1cc2ccccc2o1)N1CCN(C/C=C/c2ccccc2)CC1	i	i	i	i	i	i	nt	nt
CCN(CC)CCn1c(NCc2ccc(C)o2)nc2ccccc21	i	i	i	i	nt	nt	nt	nt
CN1c2ccc(Br)cc2[C@H]2[C@H](CCN2C(=O)Cc2cccnc2)[C@@H]1CO	nt	nt	nt	nt	i	nt	nt	nt
